Results filed as inconclusive are left out. Calls of active or inactive are those of the source. Unless noted, calls follow the shape of the full dose curve.
Columns and labels:
[1] = target: Alpha-galactosidase (Coffea arabica) (UniProt Q42656); experiment: Counterscreen for Glucocerebrosidase Inhibitors: qHTS Assay for Coffee Bean alpha-Galactosidase at pH 5.9 (AID 998; active = well fitted curve in the direction sought with a large enough effect; an effect the other way counts as inactive or inconclusive)
Alpha-galactosidase (Coffea arabica), sequence (Q42656 whole entry, looked up): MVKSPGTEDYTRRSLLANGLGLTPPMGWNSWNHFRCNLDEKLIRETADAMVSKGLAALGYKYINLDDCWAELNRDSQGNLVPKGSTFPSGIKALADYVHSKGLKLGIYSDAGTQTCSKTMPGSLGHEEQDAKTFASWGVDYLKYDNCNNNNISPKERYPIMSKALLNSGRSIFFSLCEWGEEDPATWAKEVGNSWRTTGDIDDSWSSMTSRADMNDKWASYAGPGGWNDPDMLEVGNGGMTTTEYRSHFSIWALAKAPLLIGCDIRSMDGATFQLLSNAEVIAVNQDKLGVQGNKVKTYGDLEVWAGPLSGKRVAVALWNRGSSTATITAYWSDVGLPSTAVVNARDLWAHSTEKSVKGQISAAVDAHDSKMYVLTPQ
Summary of the method: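 In 50 mM citric acid pH 5.9 with 0.005% Tween-20, coffee bean enzyme hydrolyses 80 uM 4-MU alpha-D-galactopyranoside over 20 min at RT. Activity is normalized to controls; AC50 comes from Hill-modelled concentration-response data.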

[2] = Inducers of the Endoplasmic Reticulum Stress Response (ERSR) in human glioma: Validation (AID 504836; active = well fitted curve in the direction sought with a large enough effect; an effect the other way counts as inactive or inconclusive)
Summary of the method: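 Stably transfected U87-MG human glioma cells carrying a GRP78-based luminescent sensor were seeded at 1000 cells/well, pin-dosed with compounds and incubated 16 h. Luciferase reagent was then added, and end-point luminescence was read after 10 min at room temperature.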

[3] = qHTS for Inhibitors of the Functional Ribonucleoprotein Complex (vRNP) of Lassa (LASV) Arenavirus: LASV Primary Screen - GLuc reporter signal (AID 1347082; calls by dose curve; tested in HEK293 reporter line; also: nearly all actives have a fitted effect of over 60% in size)
[4] = qHTS for Inhibitors of the Functional Ribonucleoprotein Complex (vRNP) of Lymphocytic Choriomeningitis Arenaviruses (LCMV): Viability assay - alamar blue signal for LCMV Primary Screen (AID 1347085; calls by dose curve; tested in HEK293 reporter line; also: nearly all actives have a fitted effect of over 80% in size; also: potency is read from the fitted curve at half-maximal effect)
[5] = target: Nucleoprotein (Lymphocytic choriomeningitis virus (strain Armstrong)) (UniProt P09992); experiment: qHTS for Inhibitors of the Functional Ribonucleoprotein Complex (vRNP) of Lymphocytic Choriomeningitis Arenaviruses (LCMV): LCMV Primary Screen - GLuc reporter signal (AID 1347086); also: nearly all actives have a fitted effect of over 70% in size; also: potency is read from the fitted curve at half-maximal effect
Nucleoprotein (Lymphocytic choriomeningitis virus (strain Armstrong)), sequence (P09992 whole entry, looked up): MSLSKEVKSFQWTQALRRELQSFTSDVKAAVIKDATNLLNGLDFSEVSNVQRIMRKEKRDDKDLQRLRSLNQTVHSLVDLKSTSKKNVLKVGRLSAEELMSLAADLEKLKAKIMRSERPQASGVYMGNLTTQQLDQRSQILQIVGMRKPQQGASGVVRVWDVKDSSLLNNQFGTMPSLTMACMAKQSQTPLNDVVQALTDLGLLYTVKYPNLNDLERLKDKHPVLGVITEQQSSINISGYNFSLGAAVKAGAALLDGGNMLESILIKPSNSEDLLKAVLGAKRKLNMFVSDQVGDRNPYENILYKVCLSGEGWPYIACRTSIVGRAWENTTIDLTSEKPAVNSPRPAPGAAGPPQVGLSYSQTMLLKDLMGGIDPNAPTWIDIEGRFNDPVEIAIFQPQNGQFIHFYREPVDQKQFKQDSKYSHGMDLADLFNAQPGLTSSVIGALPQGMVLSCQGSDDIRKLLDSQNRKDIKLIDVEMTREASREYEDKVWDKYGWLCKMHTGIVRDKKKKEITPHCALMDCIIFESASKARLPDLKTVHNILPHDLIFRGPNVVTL

[6] = target: Alpha-galactosidase (Coffea arabica) (UniProt Q42656); experiment: Counterscreen for Glucocerebrosidase Inhibitors: qHTS Assay for Coffee Bean alpha-Galactosidase at pH 4.5 (AID 957; active = well fitted curve in the direction sought with a large enough effect; an effect the other way counts as inactive or inconclusive)
Summary of the method: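 Enzyme is added first (2 nM final), then compounds titrated from 0.7 nM to 77 uM, then 80 uM 4-methylumbelliferyl alpha-D-galactopyranoside; after 20 min at room temperature a pH 10 NaOH/glycine stop precedes fluorescence reading at 365/440 nm.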

[7] = Validation screen for inhibitors of Lassa infection (AID 463096); also: potency is read from the fitted curve at half-maximal effect
[8] = Primary qHTS for inhibitors of SARS-S pseudo-typed particle cell entry (AID 1479145); also: potency is read from the fitted curve at half-maximal effect; nearly all actives have a fitted effect of over 45% in size
[9] = Primary qHTS for Huh7 cytotoxicity: counterscreen for inhibitors of MERS-S pseudotyped particle cell entry (AID 1479147); settings: outcome: dose series up to 57.1 µM unless noted
[10] = Primary qHTS for Vero E6 cytotoxicity: counterscreen for inhibitors of SARS-S pseudo-typed particle cell entry (AID 1479150); settings: outcome: dose series up to 57.1 µM unless noted
[11] = Cytotoxicity counterscreen for inhibitors of SARS-CoV-2 cell entry (AID 1645845); also: nearly all actives have a fitted effect of over 50% in size
Summary of the method: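 After a 15 min room-temperature ATPLite 1step step, luminescence reflected ATP remaining in HEK293-ACE2 cells exposed to compound for 1 h plus 48 h at 37 C, with percent activity set by cell and no-cell controls.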

[12] = VSVG counterscreen qHTS to identify inhibitors of SARS-CoV-2 cell entry (AID 1645847); also: potency is read from the fitted curve at half-maximal effect; nearly all actives have a fitted effect of over 65% in size
Summary of the method: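 Entry of VSV-G pseudotyped particles into human ACE2-expressing HEK293 cells was measured by luciferase luminescence 48 h after infection, with compound added 1 h beforehand.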

[13] = Primary qHTS to identify inhibitors of SARS-CoV-2 cell entry (AID 1645846); settings: activity change, negative = inhibition: at 57.1 µM (top of the series) unless noted; also: nearly all actives have a fitted effect of over 45% in size
Summary of the method: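 Using luciferase-reporting pseudoviruses carrying Wuhan-Hu-1 spike, the screen tracks entry into stably ACE2-expressing cells over 48 hr. Activity is expressed relative to spike particles versus particles lacking any fusion protein.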

NC(=Nc1ccccc1)NC(=O)c1nc(Cl)c(N)nc1N
inactive: outcome [1] | outcome [2] | Potency [3] | Potency [4] | Potency [5]

CCC[C@H]1NC(=O)[C@H](C)N(C)C(=O)C(C)(C)C(=O)C(C)NC(=O)[C@H](Cc2ccc(OC)cc2)N(C)C(=O)[C@H](C(C)C)N(C)C(=O)CNC(=O)[C@H](CC(C)C)N(C)C(=O)CNC(=O)[C@H]([C@@H](C)CC)OC(=O)[C@H]1C (stereo partly drawn)
inactive: Potency [3] | Potency [5]

CCCC(=O)NCCc1c2n(c3ccc(OC)cc13)CCCc1ccccc1-2
inactive: outcome [6] | outcome [1] | Potency [7] | Potency [3] | Potency [4]

CC(N)(Cc1ccc(O)c(O)c1)C(=O)O (stereo not drawn)
inactive: Potency [7] | outcome [2] | Potency [3] | Potency [4] | Potency [5]

COc1cc2nccc(Oc3ccc(NC(=O)NC4CC4)c(Cl)c3)c2cc1C(N)=O
inactive: Potency [3] | outcome [9] | outcome [10] | Potency [11]
active: Potency [4] 19.3 µM | Potency [8] 3.55 µM | Potency [12] 19.2 µM

OCc1ccc(-c2nn(Cc3ccccc3)c3ccccc23)o1
inactive: outcome [6] | outcome [1] | outcome [2] | Potency [3] | Potency [4] | Potency [5]
-87.6%: activity change, negative = inhibition [13]
active: Potency [7] 4.47 µM

COc1cc2c(c(OC)c1OC)-c1ccc(OC)c(=O)cc1C(N)CC2 (stereo not drawn)
inactive: Potency [3]
active: Potency [5] 0.178 µM

CCCCCC(O)c1cccc(OCc2ccc3ccccc3n2)c1 (stereo not drawn)
inactive: Potency [7] | outcome [2] | Potency [3] | Potency [4] | Potency [5]

COc1ccc(NC(=O)/C=C/c2ccc(Cl)cc2)cc1
inactive: Potency [3] | Potency [5]

CC(=O)O[C@@]12CO[C@@H]1C[C@H](O)[C@@]1(C)C(=O)[C@H](O)C3=C(C)[C@@H](OC(=O)[C@H](O)[C@@H](NC(=O)c4ccccc4)c4ccccc4)C[C@@](O)([C@@H](OC(=O)c4ccccc4)C12)C3(C)C (stereo partly drawn)
inactive: Potency [3] | Potency [5]

N#CC(c1ccnc(NCCc2cccnc2)n1)c1nc2ccccc2s1 (stereo not drawn)
active: Potency [4] 15.3 µM
inactive: Potency [3] | Potency [13]

CCC(C)SSc1ncc[nH]1 (stereo not drawn)
inactive: Potency [3] | Potency [5]

C=C1C([C@@]2(C)C(OC(C)=O)CC(=O)O[C@@](C)(COC(C)=O)C2CC(=O)OC)C(OC=O)C(OC(=O)C(O)C(C)CC)[C@]2(C)C(c3ccoc3)CC(=O)C12O (stereo partly drawn)
inactive: Potency [3] | Potency [5]

COc1cc2ncnc(Nc3cccc(Cl)c3)c2cc1OC
inactive: outcome [6] | outcome [1] | Potency [7] | outcome [2] | Potency [3] | Potency [4] | Potency [5] | Potency [11]
